Laboratory results taken from PubChem BioAssay AID1851 (National Center for Advancing Translational Sciences (NCATS), 2009).
Screen size: about 16,000 compounds; about 5,100 (32%) were called active. About 25% were inconclusive and are not listed. Calls follow the shape of the dose curve; as a rule, active = well fitted curve in the direction sought with a large enough effect; inconclusive = small, poorly fitted or top-dose-only effect, or effect the other way; inactive = no such curve, though single readings can be large or run the other way. The list shows a part of the results.

Target: Cytochrome P450 3A4 (Homo sapiens) (UniProt P08684)
Sequence (P08684 whole entry, looked up): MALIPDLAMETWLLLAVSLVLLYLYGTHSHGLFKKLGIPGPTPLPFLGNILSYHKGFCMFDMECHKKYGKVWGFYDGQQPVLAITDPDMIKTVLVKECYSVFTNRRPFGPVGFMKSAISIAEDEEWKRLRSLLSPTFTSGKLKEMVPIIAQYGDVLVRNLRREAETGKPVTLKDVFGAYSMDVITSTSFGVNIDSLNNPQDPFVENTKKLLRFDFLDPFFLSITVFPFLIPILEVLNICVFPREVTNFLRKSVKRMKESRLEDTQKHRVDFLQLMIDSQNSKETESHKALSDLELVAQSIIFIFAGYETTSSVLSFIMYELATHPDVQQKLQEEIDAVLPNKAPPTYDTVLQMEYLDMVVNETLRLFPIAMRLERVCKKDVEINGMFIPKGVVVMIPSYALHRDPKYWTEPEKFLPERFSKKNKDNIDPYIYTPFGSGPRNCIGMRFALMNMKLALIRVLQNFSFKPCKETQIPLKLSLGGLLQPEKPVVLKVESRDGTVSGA
Assay: Cytochrome panel assay with activity outcomes
Settings: recombinant CYP, pro-luciferin dealkylation, luminescence, p450-cyp3a4; series mostly up to 57.1 µM; activity, negative = inhibition: at the top concentration
% is scaled to controls: 0 for no effect and ±100 for the full control effect.

| Compound | AC50 | activity, negative = inhibition |
| --- | --- | --- |
| CCOc1cc(S(=O)(=O)N(Cc2ccccc2)Cc2ccccc2)c(OCC)cc1-n1cnnn1 | 12.6 µM (active) | – |
| Cn1c(/C(C#N)=C(\O)c2ccc(S(=O)(=O)N3CCCCC3)cc2)nc2ccccc21 | 14.1 µM (active) | – |
| CC(N)=O | – | -7.41% (inactive) |
| CCOC(=O)c1cc(-c2ccccc2)sc1NC(=O)C(C)(C)C | – | 2.53% (inactive) |
| COc1ccc(NC(=O)CCNS(=O)(=O)c2ccc3c(c2)CCC(=O)N3)cc1 | 15.8 µM (active) | – |
| O=C(Nc1nn[nH]n1)c1nc(-c2ccccc2)cc(=O)[nH]1 | – | -3.85% [at 11.4 µM] (inactive) |
| CCOc1ccc(/C(O)=C2/C(=O)C(=O)N(CCCn3ccnc3)C2c2cccs2)cc1Cl (stereo unspecified) | 0.282 µM (active) | – |
| COC(=O)[C@@]1(Cc2ccc(F)cc2)[C@H]2c3cc(C(=O)N4CCCC4)n(CCCNc4ncc(C(F)(F)F)cc4Cl)c3C[C@H]2CN1C(=O)c1ccccc1 | 2.51 µM (active) | – |
| CCNC(=O)COC(=O)c1cc(-c2ccc(OC)cc2)nc2ccccc12 | 14.1 µM (active) | – |
| COC(=O)[C@@]1(Cc2ccc(F)cc2)[C@H]2c3cc(C(=O)N4CCCC4)n(Cc4ccc(C)c(F)c4F)c3C[C@H]2CN1C(=O)c1ccccc1 | 2.51 µM (active) | – |
| CN1C[C@H](c2ccccc2)C(O)([C@]2(c3ccccc3)CN(C)C[C@@H](c3ccccc3)C2=O)[C@H](c2ccccc2)C1 (stereo partly specified) | – | -0.704% [at 11.4 µM] (inactive) |
| COc1ccc2[nH]cc(CCNc3ncncc3-c3ccccc3C(F)(F)F)c2c1 | 0.251 µM (active) | – |
| Cc1cc(C)nc(SCCc2cccc[n+]2C)n1 | – | -11% [at 11.4 µM] (inactive) |
| CCOc1ccc(C(C)=O)cc1N1C(=O)C2C3C=CC(O3)C2C1=O (stereo unspecified) | – | -20.8% [at 11.4 µM] (inactive) |
| CN(c1ccc(C(=O)NCC2CCCO2)cc1)S(=O)(=O)c1ccccc1 (stereo unspecified) | – | 10.5% (inactive) |
| CCOc1ccc(N2C(=O)CS/C2=N/NC(=O)COc2ccc3ccccc3c2)cc1 | 0.891 µM (active) | – |
| COC(=O)[C@@]1(Cc2ccc(F)cc2)[C@H]2c3cc(C(=O)N4CCCC4)n(Cc4ccc(OC(F)(F)F)cc4)c3C[C@H]2CN1C(=O)c1ccccc1 | 2.51 µM (active) | – |
| COc1cccc(-c2csc(N3CCN(CC(=O)NNC(=O)c4ccc(Cl)cc4)CC3)n2)c1 | 11.2 µM (active) | – |
| COC(=O)[C@@]1(Cc2ccc(F)cc2)[C@H]2c3cc(C(=O)N4CCCC4)n(Cc4ccc(Cl)c(C(F)(F)F)c4)c3C[C@H]2CN1C(=O)c1ccccc1 | 2.51 µM (active) | – |
| Cc1ccc(C(=O)COC(=O)CNC(=O)Cc2ccccc2)cc1[N+](=O)[O-] | – | -4.57% (inactive) |
| Cc1cc(C)n(-c2cc(N3CCN(S(=O)(=O)c4ccc(C)c(C)c4)CC3)ccc2[N+](=O)[O-])n1 | 3.16 µM (active) | – |

| Compound | AC50 | activity, negative = inhibition |
| --- | --- | --- |
| C=CC[C@@H]1C=C[C@@H](O/N=C(/C)CCC(=O)OC[C@@H]2O[C@H](C#Cc3ccccc3)C=C[C@@H]2Oc2ccc(C)cc2)[C@@H](CO)O1 | 5.01 µM (active) | – |
| CC1=NNC(=S)NCCCN2CCN(CCCNC(=S)NN=C(C)C=NNC(=S)NCCCN3CCN(CCCNC(=S)NN=C1)CC3)CC2 | – | -1.88% [at 11.4 µM] (inactive) |
| N#CCCn1c(=O)c(-c2cccc(C#N)c2)nc2cnc(Oc3cccc(Cl)c3)nc21 | – | 12.9% (inactive) |
| CC(=O)OC[C@@H]1O[C@H](C/C=N\O[C@@H](C)c2cn([C@H]3COC[C@H]3O)nn2)C=C[C@@H]1OC(C)=O | – | -11.8% [at 11.4 µM] (inactive) |
| COc1ccc(NC(=O)CC2C(=O)N(c3cccc(OC)c3)C(=O)N2C2CCCCC2)cc1 (stereo unspecified) | 8.91 µM (active) | – |
| Cc1cc(C)cc(-n2nnnc2SCC(=O)Nc2nc(-c3ccc(Cl)cc3)cs2)c1 | 3.98 µM (active) | – |
| O=C(NCc1ccccc1)c1sc(=S)n2c1[nH]c(=O)c1ccccc12 | 3.98 µM (active) | – |
| O=[N+]([O-])c1ccc(C=Nc2ccc(Cl)cc2Cl)s1 | – | -29.3% (inactive) |
| FC(F)(F)c1nc2ccccc2nc1N/N=C\c1ccccc1 | 15.8 µM (active) | – |
| NCCCCCCNS(=O)(=O)c1cccc2ccccc12 | 6.31 µM (active) | – |
| Oc1cc(O)c2c(c1)O[C@H](c1ccc(O)c(O)c1)[C@@H](O)[C@@H]2c1c(O)cc(O)c2c1O[C@@H](c1ccc(O)c(O)c1)[C@H](O)C2 | – | -13.1% [at 11.4 µM] (inactive) |
| Nc1cc(Cl)nc(N/N=C/c2ccccc2[N+](=O)[O-])n1 | 14.1 µM (active) | – |
| COCCNc1cc(-c2ccccc2CN(C)C)ncn1 | – | -14.6% (inactive) |
| O=C(O)c1ccc(C(=O)c2ccccc2)c(C(=O)O)c1 | – | -42.2% [at 11.4 µM] (inactive) |
| NC(N)=NC(N)=Nc1ccc(S(N)(=O)=O)cc1 | – | -13.3% [at 11.4 µM] (inactive) |
| CCOC(=O)c1cc(-c2ccccc2)sc1NC(=O)c1ccc(OC)cc1 | – | -2.52% (inactive) |
| O=c1c(-c2cc(F)cc(F)c2)nc2cnc(N3CCOCC3)nc2n1-c1ccccc1 | – | -17.5% (inactive) |
| C[C@@H](C(=O)Nc1ccc2ccccc2c1)[C@@H]1C[C@@]1(C)[C@@H](NC(=O)c1ccncc1Cl)c1ccccc1 | 10 µM (active) | – |
| Cc1cc(C(=O)N/N=C/c2cccc([N+](=O)[O-])c2)c(C)o1 | – | -17% (inactive) |
| Cc1ccc(C)c(S(=O)(=O)NCc2ccc(C(=O)N3CCC(Cc4ccccc4)CC3)cc2)c1 | 2.24 µM (active) | – |
| COc1cc(OC)c2c(c1)C(=O)c1cc(OC)cc(OC)c1C2=O | 3.55 µM (active) | – |

| Compound | AC50 | activity, negative = inhibition |
| --- | --- | --- |
| CS(=O)(=O)Nc1cccc(-c2nc(Nc3ccc(F)cc3)c3ccccc3n2)c1 | 6.31 µM (active) | – |
| O=C(N/N=C1/C[C@@H](O)[C@@H](O)[C@@H]2[C@@H]3C(=O)N(Cc4ccc5c(c4)OCO5)C(=O)[C@H]3CC[C@H]12)OCc1ccccc1 | 3.98 µM (active) | – |
| NC(Cc1ccccc1)=NCC(=O)O | – | -0.223% [at 11.4 µM] (inactive) |
| O=C(COc1ccccc1Cl)NC(=S)Nc1cccc(NC(=O)c2ccccc2Cl)c1 | – | 7.56% [at 2.29 µM] (inactive) |
| CS(=O)(=O)Nc1c(O)ccc2c1CCC[C@H]2C1=NCCN1 | – | -4.57% (inactive) |
| COc1ccc(-c2nc3cnc(N4CCOCC4)nc3n(C[C@H]3CCCO3)c2=O)cc1 | – | -3.59% (inactive) |
| COCCNC(=O)CSc1nc2ccc(N3CCOCC3)cc2c(=O)n1Cc1ccc(OC)cc1 | 5.01 µM (active) | – |
| CSc1nsc(SCc2ccc(Cl)cc2)n1 | – | 11% (inactive) |
| C=CC[C@@H](C(=O)O)c1ccccc1 | – | -1.41% [at 11.4 µM] (inactive) |
| COc1cc(=O)n2c(n1)SCCC2 | – | -0.256% [at 2.29 µM] (inactive) |
| COc1ccc(N(CC(=O)NN=C2CCCC2)S(=O)(=O)c2ccccc2)cc1 | 2.82 µM (active) | – |
| COc1ccc(C(=O)NNC(=O)Cc2ccc(-c3ccccc3)cc2)cc1OC | 6.31 µM (active) | – |
| C/C(=N/Nc1ccc2ccccc2n1)c1ccccc1O | 3.16 µM (active) | – |
| CCNC(=S)NNC(=O)Cc1ccccc1 | – | 7.45% (inactive) |
| Cc1ccc(-[n+]2cc(=O)o[nH]2)cc1 | – | -10.5% [at 11.4 µM] (inactive) |
| CC(C)[C@@H](OCc1ccccc1)[C@H](C)/C=N\OC[C@@H](O)[C@@H]1O[C@@H]2OC(C)(C)O[C@@H]2[C@H]1O | – | -28.7% [at 11.4 µM] (inactive) |
| COc1ccc(-c2nc(-c3cccc(C)c3)nc(N3CCN(C)CC3)c2C#N)cc1 | – | -13.1% [at 2.29 µM] (inactive) |
| CC(/C=N\NC(=O)Cn1c(C)nc2ccccc21)=C\c1ccccc1 | – | 1.66% (inactive) |
| COC(=O)Cc1c(C)nc2nc(NCc3ccccc3OC)[nH]n2c1=O | – | -8.91% (inactive) |
| COc1ccc(S(=O)(=O)Nc2ccc(S(=O)(=O)N3CCCCC3)cc2)cc1C | – | -19.1% [at 2.29 µM] (inactive) |
| O=C(O)C1CCCCC1C(=O)Nc1cc(Cl)ccc1Cl (stereo unspecified) | inactive | – |

| Compound | AC50 | activity, negative = inhibition |
| --- | --- | --- |
| COc1ccc(Oc2ncc3nc(-c4cn(C)c5ccccc45)c(=O)n(C4CC4)c3n2)cc1 | 12.6 µM (active) | – |
| Cc1cccc(C2NC(=O)c3c(sc(C)c3C)N2)c1O (stereo unspecified) | 12.6 µM (active) | – |
| O=[N+]([O-])c1c(NCCO)cc(Sc2nc3ccccc3s2)c2nonc12 | 25.1 µM (active) | – |
| O=C(c1cn(-c2ccccc2)nc1-c1cccs1)N1CCOCC1 | 15.8 µM (active) | – |
| COC(=O)N1CCC2(CC1)CN(C(=O)Nc1ccccc1)C2 | – | -1.42% (inactive) |
| Cc1cc(NC(=O)c2cccc(F)c2)no1 | – | -14.9% (inactive) |
| Cc1nn(-c2ccccc2)c(-c2ccccc2)c1C(=O)O | – | -1.38% (inactive) |
| O=C(c1cc(C(F)(F)F)cc(C(F)(F)F)c1)N1CCC2(CC1)CN(c1ncccn1)C2 | – | -23.6% (inactive) |
| O=C(c1cc(C(F)(F)F)cc(C(F)(F)F)c1)N1CCC2(CCN(Cc3ccccc3)CC2)CC1 | – | 6.76% (inactive) |
| CC(C)c1ccc(C(=O)CC2(O)C(=O)N(CN3CCOCC3)c3ccccc32)cc1 (stereo unspecified) | 8.91 µM (active) | – |
| N#Cc1c(-c2ccccc2)nc(-c2ccccc2)[nH]c1=O | – | -11% (inactive) |
| Cn1c(=O)c(-c2ccccc2)nc2cnc(N3CCNCC3)nc21 | – | -28% (inactive) |
| Cc1ccccc1-c1cncnc1N1CCN(C)CC1 | 1.58 µM (active) | – |
| CCN(CC)c1ccc(NC(=O)c2cnn(CC)c2)cc1 | – | -22% (inactive) |
| NC(=O)C1CCN(C(=O)CN2C(=O)c3ccccc3S2(=O)=O)CC1 | – | -1.28% (inactive) |
| CCOC(=O)CSc1cc(CS(=O)c2ccc(Cl)cc2)nc(-c2ccccc2)n1 (stereo unspecified) | 7.08 µM (active) | – |
| Nc1ccccc1Nc1ccccc1 | – | -23.8% [at 11.4 µM] (inactive) |
| N[C@@H](Cc1cc(CP(=O)(O)O)cc(-c2ccccc2Cl)c1)C(=O)O | – | -15.5% (inactive) |
